# A number with no mark means an inactive call.
# Assay: growth of efflux-deficient E. coli DRC39 – strain DRC39, OD650, 48 h, E. coli filamentation inducers, primary screen (AID 1179);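 also: screen aims at cell division blockers that make cells filament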
# Conditions: E. coli DRC39 delta-acrAB growth, higher = more signal, called active from +8 up or from −8 down
row,Structure (SMILES),z-score
1,O=C1OCC=C[C@H]2OC34C=CCN(CCN5CCOCC5)C(=O)[C@H]3N(CCCO)C(=O)[C@@H]4[C@@H]12 (some centres not stated),-1.15
2,[N-]=[N+]=Nc1ccccc1C[C@@]1(C(=O)NCCN2CCOCC2)N=C(c2ccc(OCCCO)cc2)O[C@@H]1c1ccccc1,0.745
3,COc1ccc(C(=O)Nc2ccc(CN3C(=O)[C@@]4(O[C@@H](CCO)[C@H]([Si](C)(C)c5ccc(OC)cc5)[C@H]4C)c4ccccc43)cc2)cc1,-0.0036
4,CC(C)(C)OC(=O)CC[C@@]1(C(N)=O)N=C(c2ccc(OCCCO)cc2)O[C@@H]1c1ccccc1,-1.12
5,COc1ccc(C(=O)Nc2ccc(CN3C(=O)[C@@]4(O[C@@H](CC(=O)N5CCC[C@H]5CO)[C@H]([Si](C)(C)c5ccc(OC)cc5)[C@H]4C)c4ccccc43)cc2)cc1,1.26
6,CN1C(=O)C2C=CC(C(O)C3CCCCC3)N(Nc3ccc([N+](=O)[O-])cc3[N+](=O)[O-])C2C1=O (configuration not stated),-0.556
7,CN1C(=O)C2C=CC(C(O)Cc3ccccc3)N(Nc3ccccc3)C2C1=O (configuration not stated),-0.801
8,COc1ccc(CCNC(=O)[C@@]2(Sc3ccc(C)cc3)CC(=O)N(C3CCCCC3)[C@@H]2c2ccc(CO)cc2I)cc1,0.238
9,O=C1OCCC/C=C\[C@H]2OC34C=CCN(CCN5CCOCC5)C(=O)[C@H]3N(CCCO)C(=O)[C@@H]4C12 (some centres not stated),-0.125
10,C=CCC(OC(C)=O)[C@@H]1[C@@H](N(Cc2ccc(-c3ccccc3)cc2)C(=O)Cc2ccc(F)cc2)c2cc(OCCCO)ccc2N1C(=O)c1ccc(-c2ccccc2)cc1 (some centres not stated),1.6
11,O=C(c1ccccc1)N1Cc2ccccc2[C@@H]2OC(c3ccc(OCCCO)cc3)=N[C@]2(Cc2ccccc2)C1=O,-0.749
12,COC(=O)C(CC#Cc1ccc2c(c1)[C@]1(C(=O)N2)[C@H](C(=O)O)[C@H]2C(=O)O[C@H](c3ccccc3)[C@H](c3ccccc3)N2[C@@H]1c1ccc(O)cc1)C(=O)OC,-0.0012
13,O=C1NCC(=O)N2[C@@H]1C[C@@H](C(=O)O)[C@H]2c1cccc(OCCO)c1,0.524
14,C=CCNC(=O)[C@@H]1[C@H]2C(=O)O[C@H](c3ccccc3)[C@H](c3ccccc3)N2[C@H](c2ccc(OCCO)cc2)[C@@]12C(=O)Nc1ccc(C#CCCO)cc12,0.184
15,C=C(/C(=C/C[C@@H](OC(C)=O)c1ccc(OCCO)cc1)c1cnc2ccccc2c1)C(C)C,0.79
16,CN(C)C(=O)[C@]1(Cc2ccccc2N=[N+]=[N-])N=C(c2ccc(OCCCO)cc2)O[C@@H]1c1ccccc1,1.15
17,COc1ccc(CCN2C(=O)[C@@]3(c4ccc([N+](=O)[O-])cc4)CC(=O)N(C4CCCCC4)[C@@H]3c3ccc(CO)cc32)cc1,-0.0209
18,C[N+](C)(C)CCCCNC(=O)[C@H]1C[C@H]2C(=O)N[C@@H](Cc3ccccc3)C(=O)N2[C@H]1c1ccc(O)cc1,1.17
19,O=C1O[C@H](c2ccccc2)[C@H](c2ccccc2)N2[C@H]1[C@@H](C(=O)N1CCN(c3ncccn3)CC1)[C@]1(C(=O)Nc3ccc(C#CC4=CCCCC4)cc31)[C@H]2c1ccc(O)cc1,0.557
20,COC(=O)[C@@]1(Cc2ccccc2)[C@H]2c3cc(C(=O)N(C)C)n(CCSCCO)c3C[C@H]2CN1C(=O)c1ccccc1,-0.68
21,CC(C)OC(=O)C=C1C[C@@H](c2ccccc2C(F)(F)F)O[C@@H](c2ccccc2C(F)(F)F)O1,0.217
22,COCCCNC(=O)[C@@]1(Cc2ccccc2)N=C(c2ccc(OCCCO)cc2)O[C@H]1c1ccccc1,-0.456
23,CCCCC=C[C@@H](NC(=O)Oc1cccc(C(F)(F)F)c1)c1ccccc1,-0.665
24,O=C1C2C=CC(C(O)C(c3ccccc3)c3ccccc3)N(n3cnnc3)C2C(=O)N1Cc1ccccc1 (configuration not stated),-0.305
25,Cc1ccc(S[C@]2(C(=O)NCC(C)C)CC(=O)N(Cc3cc(C(F)(F)F)cc(C(F)(F)F)c3)[C@@H]2c2ccc(CO)cc2I)cc1,-0.586
26,COc1cc2c(cc1O)C(C1CC1)N(Cc1cc3c(cc1Br)OCO3)CC2 (configuration not stated),-1.71
27,CCCCC(=C=CC[C@@H](O)c1ccccc1OCCO)CCO,-0.0575

# From PubChem BioAssay
